Screening results as filed in PubChem BioAssay.
Most compounds without a hit are left out; they make up all but 19% or so of the library.
IL1B secr inh – inflammasome signaling inhibition, IL-1 beta readout. actives 4.7% (n = 360,000). THP-1 LPS/ATP IL-1B secretion, AlphaLISA, 16 h; stronger effect = lower value. activity change, % at 57.5 µM; in the data active means activity change below about -50%; inconclusive means mostly about -30% to -49%; further: on the % scale 0 is the no-effect control and ±100 the full control effect
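Secreted IL-1B measured by AlphaLISA bead assay after 16 h compound exposure of THP-1 cells; compounds (final up to 57.5 uM) added 1 h before LPS (250 ng/mL) and ATP (1.25 mM) stimulation; lower signal means less secretion.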
MCF10A rerep – induces DNA re-replication in MCF 10a normal breast cells; MCF 10A DNA re-replication, Hoechst nuclear intensity, 48 h; AID 624296; actives 2.9% (n = 350,000); Potency, µM (titrated, usually from 46.1 µM), for inactives: at the top dose activity, positive = re-replication, hits mostly activators; further: potency means the concentration at half of the fitted maximal effect; % of control where 0% means no effect; nearly all actives have a fitted effect of over 50% in size
TDP1 cell CPT – growth inhibition of DT40 Tdp1-/-;hTDP1 cells with camptothecin (screen for TDP1 inhibitors); chicken DT40 Tdp1-/-;hTDP1 cells + 20 nM CPT, ATP luminescence, 48 h; Potency, µM (titrated, usually from 46.2 µM), inactives show at the highest dose activity change, negative = growth inhibition, usual class: inhibitors; actives 12% (n = 420,000); further: potency means the concentration at half of the fitted maximal effect; on the % scale 0 is the no-effect control and ±100 the full control effect; nearly all actives have a fitted effect of over 55% in size
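Chicken DT40 Tdp1-/- cells stably complemented with human TDP1 were seeded at 400 cells/well in medium containing 20 nM camptothecin, exposed to pin-transferred compounds, and grown at 37 °C for at least 48 hr. Viability was read as ATP luminescence.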
BCR signal inh – blocks chronic active B-cell receptor signaling | ABC-DLBCL IkBa-CBG/CBR reporter, luminescence ratio, 4 h | Potency, µM (series often up to 46.1 µM), for inactives: top-dose activity change, negative = inhibition, usual class: inhibitors | actives 0.05% (n = 340,000); active means well fitted inhibition curve with a large enough effect in the signal ratio, with a control signal flat, not every such curve was filed as active; inconclusive means small, poorly fitted or top-dose-only effect, or effect the other way, or a change in a side signal; the % refers to the signal ratio;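 further: potency means the concentration at half of the fitted maximal effect; plate controls were basal doxycycline-induced cells for no effect and cells given 10 µM MG132 for full effect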
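Cell line TMD8 (human ABC DLBCL), stably expressing tet-inducible CBG68-IkBa fusion and CBR; IMDM/0.5% FBS; cpd up to 46 uM; dox induction, 4 h, 37C/5% CO2; dual luminescence; green/red ratio; MG132 control.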
SW480 rereplic – inducers of DNA re-replication in SW480 colon cancer cells | AID 624297 | actives 1.8% (n = 340,000) | SW480 DNA re-replication, Hoechst DNA content imaging, 48 h | Potency, µM (highest dose often 46.1 µM), without a hit: top-dose re-replication activation, actives largely listed as activators; further: potency means the concentration at half of the fitted maximal effect; % of control where 0% means no effect; nearly all actives have a fitted effect of over 55% in size
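DNA re-replication was detected as more nuclei of elevated Hoechst intensity after 48 hr exposure to compound (23 nL pinned per well of 250 cells).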
DT40 TDP1 no CPT – qHTS for Inhibitors of human tyrosyl-DNA phosphodiesterase 1 (TDP1): qHTS in cells in absence of CPT; actives 15% (n = 420,000); DT40 Tdp1-/- hTDP1 cells, no CPT, ATP luminescence, 48 h; AID 686978, 2013; Potency, µM (top dose mostly 46.2 µM), for inactives: at the highest dose activity change, negative = growth inhibition, usual class: inhibitors; further: potency means the concentration at half of the fitted maximal effect; on the % scale 0 is the no-effect control and ±100 the full control effect; nearly all actives have a fitted effect of over 55% in size
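Stably hTDP1-transfected Tdp1-null chicken DT40 cells were treated with library compounds minus camptothecin and grown for at least 48 hr at 37 °C, after which cellular ATP was quantified by luminescence.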
* hit, by the source's call; ? = inconclusive; / = no result shown; [ ] = another dose, or the depositor's remark. Unless noted, the call rests on the fitted dose curve; in most records, active means well fitted curve in the direction sought with a large enough effect; inconclusive means small, poorly fitted or top-dose-only effect, or another doubt; inactive means no such curve, though single readings can be large; an effect the other way counts as inactive or inconclusive.

SMILES	IL1B secr inh	MCF10A rerep	TDP1 cell CPT	BCR signal inh	SW480 rereplic	DT40 TDP1 no CPT
CCOC(=O)c1[nH]c2ccc(Br)cc2c1NC(=O)CCN1CCC(C(=O)OCC)CC1	-64*	26µM*	21µM*	10%	?	16µM*
Cc1cc(C(=O)CSc2nnnn2-c2ccccc2)c(C)n1CCc1ccccc1	-13	19%	-7%	-18%	-4%	?
Cc1ccc(CSc2sc(C(=O)c3ccccc3)c(N)c2C#N)cc1	27	?	?	0%	-3%	?
CC1(C(=O)NCc2ccccc2)CN(S(C)(=O)=O)CC(=O)N1CCCn1ccnc1 (configuration not stated)	1	/	34%	/	/	12%
CC(=O)O[C@]1(C(C)=O)CC[C@H]2[C@@H]3C=CC4=CC(=O)C=C[C@]4(C)[C@H]3CC[C@@]21C	-25	?	?	-18%	1%	15µM*
Cn1c(=O)c2c(nc(CN3CCc4ccccc4C3)n2Cc2ccc(F)cc2)n(C)c1=O	0	11%	21µM*	/	?	18µM*
CC(CNS(=O)(=O)c1ccccc1)(c1ccccc1)N1CCOCC1 (configuration not stated)	0	-2%	-8%	1%	-11%	-14%
CCCCN=Cc1c(C)[nH]n(-c2ccccc2)c1=S	-5	-3%	-28%	?	-5%	?
Cc1ccc(C(C)(C)c2ccc(C)cc2)cc1	/	2%	3%	/	-2%	8%
Cc1[nH]ccc(=O)c1Cc1c(Cl)cccc1Cl	25	-6%	26%	4%	-3%	2%
COC(=O)[C@]12CCCCC=C1N(CCc1ccc(OC)c(OC)c1)C(=O)[C@H](CC(=O)NCc1ccccc1)C2	2	/	?	/	/	21µM*
Cc1ccc(S(=O)(=O)N2C[C@H]3C(=O)C[C@@H](c4cccs4)N(S(=O)(=O)c4ccc(C)cc4)[C@H]3C[C@H]2c2ccccc2)cc1	-58*	/	-22%	/	/	?
CCN(c1ccc(OC)cc1)S(=O)(=O)c1ccc(-c2ccc(=O)[nH]n2)o1	17	-1%	?	-6%	?	?
CCc1ccccc1NC(=O)N1CCC(CN2CCc3ccccc3C2)CC1	/	/	2%	/	/	?
CCOC(=O)c1c(NC(C)=O)c2c3c(sc2n1Cc1ccc(Cl)cc1)CCCC3	/	/	?	/	/	15µM*
O=C(N/N=C\c1ccc([N+](=O)[O-])s1)c1cncc(Br)c1	-58*	7.3µM*	5.2µM*	?	5.8µM*	3.3µM*
COC(=O)c1ccc2nc(-c3ccc(Cl)cc3)c(Cc3ccsc3)n2c1	33	/	?	/	/	12µM*
O=C(NC(=S)N1CCN(Cc2ccc3c(c2)OCO3)CC1)c1ccc(Cl)cc1	-12	?	?	?	2%	21µM*
CC(C)C(NC(=O)c1ccccc1)C(=O)OCC(=O)N1CCN(c2ccccc2)CC1 (configuration not stated)	-8	7%	7%	0%	-8%	?
COc1ccc(CC(=O)NCC(c2ccc(OC)cc2)N(C)C)cc1 (configuration not stated)	-6	3.3µM*	0%	3%	?	14%
Cc1ccc(OCC(=O)Nc2cccnc2Cl)cc1C	1	-5%	-3%	?	-4%	-25%
CCC(C(=O)NC1CCCC1)N(C(=O)Cn1nnc(-c2ccc(C)cc2)n1)C1CCCC1 (configuration not stated)	-54*	-6%	26µM*	/	18%	18µM*
